RGS4-Gao reg = modulators of RGS4 binding to Galphao, primary screen, biochemical, multiplexed bead flow cytometry; actives lie on both sides; binding response (% of control), % at 10 µM; 220,000 tested, 0.33% active; Guanine nucleotide-binding protein G(o) subunit alpha (Homo sapiens), P09471; in the data active means binding response below about 49% or above about 150%; inactive means in between;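 further: fluorescent Galphao activated with aluminum fluoride binding bead-coupled RGS4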
Target sequence (P09471 whole entry, looked up): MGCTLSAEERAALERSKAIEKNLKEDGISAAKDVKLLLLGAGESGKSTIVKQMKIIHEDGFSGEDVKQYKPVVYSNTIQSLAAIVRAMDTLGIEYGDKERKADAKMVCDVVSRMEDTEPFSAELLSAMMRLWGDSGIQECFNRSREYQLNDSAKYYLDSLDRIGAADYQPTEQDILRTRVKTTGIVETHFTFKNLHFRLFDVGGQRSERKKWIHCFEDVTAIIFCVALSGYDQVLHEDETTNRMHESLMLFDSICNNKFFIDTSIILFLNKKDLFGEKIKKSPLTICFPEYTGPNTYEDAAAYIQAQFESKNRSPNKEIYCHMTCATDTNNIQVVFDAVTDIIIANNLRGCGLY
RGS8-Gao reg = RGS8-Galphao binding modulators, primary screen, biochemical, multiplexed bead flow cytometry; Guanine nucleotide-binding protein G(o) subunit alpha (Homo sapiens), P09471; actives lie on both sides; response (percent of control binding), % at 10 µM; 220,000 tested, 0.34% active; AID 1423, 2008; in the data active means response below about 60% or above about 140%; inactive means in between;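 further: Galphao activated as the GDP aluminium fluoride complex binding bead-coupled RGS8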
Avidin fluor = green autofluorescence of compounds with avidin beads – biophysical, 488/530 nm, flow cytometry, artefact control, profiling panel | compound fluorescence 488/530 nm; stronger effect = higher value | fluorescence (KMESF) at 10 µM | 220,000 tested, 0.38% active | AID 1775, 2009; in the data active means fluorescence above about 47
GSH bead fluor = compound fluorescence on glutathione beads, profiling panel, artefact control, biophysical, 488/530 nm, flow cytometry | GSH beads flow cytometry, compound fluorescence 488/530 nm; stronger effect = higher value | fluorescence (KMESF) at 10 µM | 190,000 tested, 0.25% active | AID 1776, 2009; in the data active means fluorescence above about 89;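 further: glutathione beads carrying GST-tagged Bcl family fusion proteins plus one bare bead set; values are compound well signal with DMSO vehicle wells as background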
RGS7-Gao = RGS7-Galphao binding modulators, primary screen, biochemical, multiplexed bead flow cytometry; actives lie on both sides; binding response (% of control), % at 10 µM; 220,000 tested, 0.35% active; AID 1439, 2008; in the data active means binding response below about 49% or above about 150%; inconclusive means no clear call, values can overlap the other calls; inactive means in between;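 further: fluorescent Galphao held in activated GDP-AlF4 state binding bead-coupled RGS7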
RGS16-Gao = modulators of RGS16 binding to Galphao, primary screen, biochemical, human proteins, multiplexed bead flow cytometry; bead-based flow cytometry RGS16-Galphao binding, fluorescence; actives lie on both sides; 220,000 tested, 0.38% active; AID 1441, 2008; binding response (% of control), % at 10 µM; Regulator of G-protein signaling 16 (Homo sapiens) + Guanine nucleotide-binding protein …;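 further: Galphao activated by GDP with aluminum fluoride before binding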
Target sequence (O15492 whole entry, looked up): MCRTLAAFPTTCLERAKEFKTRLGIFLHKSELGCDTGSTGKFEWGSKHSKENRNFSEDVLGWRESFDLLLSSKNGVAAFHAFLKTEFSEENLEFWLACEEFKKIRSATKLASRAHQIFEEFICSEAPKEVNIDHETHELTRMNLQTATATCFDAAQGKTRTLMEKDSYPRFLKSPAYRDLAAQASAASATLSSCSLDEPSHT
Target sequence (P09471 whole entry, looked up): as the sequence (P09471 whole entry, looked up) above
RGS-Gao = modulators of RGS–Galpha-o binding, primary screen, biochemical, multiplexed beads, flow cytometry, RGS4/7/8/16/19. shares compounds with RGS16-Gao. multiplexed bead flow cytometry. RGS4–Galpha-o binding response, % at 10 µM. 1,600 tested, 99% active. AID 1504, 2009;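 further: fluorescently labeled Galpha-o bound to GDP with aluminium fluoride binding biotinylated RGS beads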
Avidin counter = disruption of biotin probe capture by avidin, counter-screen for RGS protein interaction modulators, biochemical, flow cytometry, bead-based; shares compounds with RGS16-Gao; inhibition, % at 10 µM; streptavidin beads, fluorescein-biotin binding; 1,700 tested, under 10 active; AID 1783, 2009;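 active means inhibition above 50%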;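 further: median green fluorescence of gated singlet beads compared with DMSO control wells; 0% = DMSO wells and 100% = complete loss of bead fluorescence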
RGS8-Gao confirm = RGS8-Galphao binding modulators, confirmation, biochemical, multiplexed bead flow cytometry, single concentration; binding response (% of control), % at 10 µM; AID 1836, 2009; 1,700 tested, 3% active; bead-based flow cytometry RGS8-Galphao binding, fluorescence; actives lie on both sides; shares compounds with RGS16-Gao; in the data active means binding response below about 72% or above about 130%; inactive means in between;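 further: Galphao activated as GDP AlF4 complex before binding bead RGS8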
RGS7-Gao single = RGS7-Galphao binding modulators, confirmation, biochemical, multiplexed bead flow cytometry, single concentration; 1,700 tested, 7.8% active; shares compounds with RGS16-Gao; bead-based flow cytometry RGS7-Galphao binding; actives lie on both sides; AID 1837, 2009; response (percent of control binding), % at 10 µM; in the data active means response below about 75% or above about 130%; inactive means in between;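 further: fluorescent Galphao activated with GDP and aluminum fluoride binding bead-coupled RGS7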
RGS16-Gao conf = modulators of RGS16-Galphao protein binding, confirmation, biochemical, single concentration, multiplexed bead flow cytometry. shares compounds with RGS16-Gao. bead-based flow cytometry; actives lie on both sides. response (% of control binding), % at 10 µM. 1,700 tested, 4% active. AID 1838, 2009; in the data active means response below about 74% or above about 130%; inactive means in between;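 further: Galphao activated as the GDP aluminium fluoride complex binding bead-coupled RGS16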
RGS4-Gao confirm = modulators of RGS4-Galphao protein binding, confirmation, biochemical, single concentration, multiplexed bead flow cytometry | shares compounds with RGS16-Gao | 1,700 tested, 4% active | AID 1840, 2009 | binding response (% of control), % at 10 µM | actives lie on both sides; in the data active means binding response below about 74% or above about 130%; inactive means in between
RGS19-Gao conf = regulators of RGS19-Galphao binding, confirmation, biochemical, single point, multiplexed bead flow cytometry | 1,700 tested, 5% active | bead-based flow cytometry RGS19-Galphao binding; actives lie on both sides | response (percent of control binding), % at 10 µM | AID 1841, 2009 | shares compounds with RGS16-Gao; in the data active means response below about 50% or above about 160%; inactive means in between;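 further: 100% = no compound control and 0% = blank background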
* = called active by the depositor; i = inactive; ? = inconclusive; nt = no result given; [ ] = another dose, or the depositor's remark. Compounds with a hit are over-represented: about 1.2% of the library has one in this group of screens. Unless noted, how the calls were made is not given here.

SMILES | RGS4-Gao reg | RGS8-Gao reg | Avidin fluor | GSH bead fluor | RGS7-Gao | RGS16-Gao | RGS-Gao | Avidin counter | RGS8-Gao confirm | RGS7-Gao single | RGS16-Gao conf | RGS4-Gao confirm | RGS19-Gao conf
CC(=O)NCC(=O)OCC(=O)c1ccc(Br)cc1 | 98 | 99 | 15 | 6 | 96 | 96 | nt | nt | nt | nt | nt | nt | nt
Cc1ccc(-n2nc(C(=O)N/N=C/c3cccc(C(F)(F)F)c3)c3ccccc3c2=O)cc1C | 96 | 99 | 5 | 29 | 91 | 107 | nt | nt | nt | nt | nt | nt | nt
COCCCNCCCOc1ccc(C)cc1Br | 100 | 112 | 10 | 7 | 103 | 123 | nt | nt | nt | nt | nt | nt | nt
O=c1cc(CN2CCC3(CC2)OCCO3)c2c(ccc3ccccc32)o1 | 99 | 102 | 10 | 8 | 103 | 98 | nt | nt | nt | nt | nt | nt | nt
O=C(O)/C=C\c1ccccc1Oc1ccc(F)cc1 | 127 | 100 | 89* | 70 | 167*[activator] | 101 | 127* | 1 | 103 | 86 | 98 | 97 | 98
O=C(/C=C/c1ccccc1)NC(NC(=S)Nc1cc(Cl)ccc1Cl)C(Cl)(Cl)Cl (stereo unspecified) | 108 | 93 | 3 | 12 | 109 | 94 | nt | nt | nt | nt | nt | nt | nt
Cc1nn(Cc2cccc(C(N)=O)c2)c(C)c1Br | 98 | 101 | 6 | nt | ? | 106 | nt | nt | nt | nt | nt | nt | nt
Cc1ccc(S(=O)(=O)NC(C)(C)CSc2ccccn2)cc1 | 87 | 64 | 1 | 9 | 92 | 13* | 87* | -2 | 101 | 103 | 102 | 102 | 112
CCC(C)NC(=O)C1c2ccccc2C(=O)N1Cc1ccc(OC)cc1OC (stereo unspecified) | 138 | 147*[activator] | 6 | 38 | 127 | 424 | 138* | 1 | 102 | 99 | 90 | 97 | 62
C=CCOc1c(CNC2CCCC2)cc(Cl)cc1OC | 103 | 101 | 10 | 23 | 103 | 105 | nt | nt | nt | nt | nt | nt | nt
CC(C)N1CCc2c(sc(NC(=O)c3ccc(S(=O)(=O)N4CCc5ccccc54)cc3)c2C(N)=O)C1 | 147 | 137 | 5 | 19 | 153*[activator] | 137 | 147* | nt | nt | nt | nt | nt | nt
O=C(CCl)NC(=O)NC12CC3CC(CC(C3)C1)C2 | 130 | 104 | 145* | 7 | 189*[activator] | 111 | 130* | 0 | 101 | 63* | 84 | 79 | 54
CSc1nc2ccc(S(=O)(=O)N3CCOCC3)cc2s1 | 103 | 102 | 11 | 30 | 101 | 99 | nt | nt | nt | nt | nt | nt | nt
O=C1CS/C(=N/N=C/c2c[nH]c3ccccc23)N1 | 155*[activator] | 115 | 8 | nt | ? | 176*[activator] | nt | 0 | 94 | 89 | 91 | 93 | 73
CC1CC(C)CN(C(=O)C2CCCN(S(=O)(=O)c3cnc[nH]3)C2)C1 (stereo unspecified) | 100 | 99 | 9 | nt | ? | 100 | nt | nt | nt | nt | nt | nt | nt
COc1cc(-c2nnc(-c3ccccc3)o2)cc(OC)c1OC | nt | nt | nt | 18 | nt | nt | nt | nt | nt | nt | nt | nt | nt
Fc1ccccc1N1CC(c2ccccc2)C(c2cccs2)=N1 (stereo unspecified) | 21* | 9.2* | -1 | 34 | 15* | -9 | nt | 0 | 98 | 96 | 93 | 96 | 70
CCCOC(=O)c1ccc(NC(=O)COC)cc1 | 103 | 103 | 10 | 12 | 104 | 106 | nt | nt | nt | nt | nt | nt | nt
Cc1cc(C)cc(N(CC(=O)NCc2ccco2)S(=O)(=O)c2c(C)noc2C)c1 | 102 | 98 | 8 | 23 | 96 | 104 | nt | nt | nt | nt | nt | nt | nt
S=C(Nc1ccc2c(c1)OCCO2)Nc1ccc2c(c1)OCO2 | 90 | 97 | 9 | 27 | 93 | 99 | nt | nt | nt | nt | nt | nt | nt
Cc1ccc(OCC(=O)N/N=C\c2ccncc2)c(C)c1 | 106 | 111 | 7 | 10 | 105 | 177*[activator] | 106* | nt | nt | nt | nt | nt | nt
CCCc1cc(-n2ccnc2)n2c(nc3ccccc32)c1C#N | 162*[activator] | 119 | 84* | 150* | 151*[activator] | 192*[activator] | nt | 7 | 101 | 119 | 110 | 111 | 138
CCOC(=O)N1CCC(NC(=O)c2cccnc2SC)CC1 | nt | nt | nt | 17 | nt | nt | nt | 1 | 101 | 100 | 103 | 102 | 111
CN(C)c1cc[n+](CC(=O)c2ccc(OC(F)F)cc2)cc1 | 101 | 101 | 10 | nt | ? | 100 | nt | nt | nt | nt | nt | nt | nt
CC1(C)Cc2c(sc3c2c(=N)n(Cc2ccco2)c(=O)n3Cc2ccc(F)cc2)CO1 | 98 | 98 | 22 | 24 | 97 | 94 | nt | nt | nt | nt | nt | nt | nt
O=C(O)CCSc1nnc(SCC(=O)NCC(F)(F)F)s1 | 93 | 72 | 5 | 4 | 85 | 8.8* | 93* | -2 | 103 | 106 | 102 | 103 | 101
CN(C)C(=O)C[n+]1cccc(/C=N/O)c1 | 114 | 142*[activator] | 13 | 9 | 110 | 251*[activator] | 114* | 0 | 100 | 97 | 101 | 100 | 108
CCN1CCN(C(=O)C2CCC(CNS(=O)(=O)c3ccccc3)CC2)CC1 (stereo unspecified) | nt | nt | nt | 36 | nt | nt | nt | 4 | 102 | 105 | 108 | 108 | 103
